# Tests used:
# Assay in all cases: DAPPL (digital affinity profiling via proximity ligation, sequencing); 10 mM Tris-HCl pH 7.5, 50 mM NaCl, 1 mM DTT, 4% glycerol, room temperature, 30 min; GST-TFs on glutathione beads, 16-mer random dsDNA library, 0.1% formaldehyde crosslink after washing; high values mean tight binding
# FLI1 = biological target: T1, FLI1 (Homo sapiens, UniProt Q01543 1-452); details: protein: recombinant; tags: N-terminal GST; dsDNA, one strand shown
# T1 sequence: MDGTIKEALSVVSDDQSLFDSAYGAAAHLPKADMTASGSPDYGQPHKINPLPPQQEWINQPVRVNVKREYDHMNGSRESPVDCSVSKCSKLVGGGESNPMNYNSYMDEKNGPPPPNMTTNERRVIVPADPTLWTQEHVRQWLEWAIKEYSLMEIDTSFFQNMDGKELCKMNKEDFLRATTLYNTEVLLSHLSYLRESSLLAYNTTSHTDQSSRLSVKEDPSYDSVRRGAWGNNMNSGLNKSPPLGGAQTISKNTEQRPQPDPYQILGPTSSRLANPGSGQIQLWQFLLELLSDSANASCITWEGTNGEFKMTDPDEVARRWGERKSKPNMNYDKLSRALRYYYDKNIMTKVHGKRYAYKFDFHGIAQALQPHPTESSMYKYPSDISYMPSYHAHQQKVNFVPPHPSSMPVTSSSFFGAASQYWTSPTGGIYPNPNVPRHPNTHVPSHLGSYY
# Procedure, shortened: (§1)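 Sequencing on an Illumina NextSeq500 followed washing, crosslinking with 0.1% formaldehyde, proximity ligation (BsaI/T4 ligase, 1 h, 37 °C) and PCR amplification of pools that had been incubated for 30 min at room temperature with 200 nmole of a random double-stranded 16-mer DNA library in Tris/NaCl/DTT/glycerol buffer. Each pool held DNA-barcoded human transcription factors, expressed in yeast as GST fusions and captured on glutathione beads, plus a tag-only sample. Binding signal is a hexamer's read frequency for a factor divided by its frequency in the tag-only sample.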
# ELK1 = biological target: T2, ELK1 (Homo sapiens, UniProt P19419 1-428); details: protein: recombinant; tags: N-terminal GST; dsDNA, one strand shown
# T2 sequence: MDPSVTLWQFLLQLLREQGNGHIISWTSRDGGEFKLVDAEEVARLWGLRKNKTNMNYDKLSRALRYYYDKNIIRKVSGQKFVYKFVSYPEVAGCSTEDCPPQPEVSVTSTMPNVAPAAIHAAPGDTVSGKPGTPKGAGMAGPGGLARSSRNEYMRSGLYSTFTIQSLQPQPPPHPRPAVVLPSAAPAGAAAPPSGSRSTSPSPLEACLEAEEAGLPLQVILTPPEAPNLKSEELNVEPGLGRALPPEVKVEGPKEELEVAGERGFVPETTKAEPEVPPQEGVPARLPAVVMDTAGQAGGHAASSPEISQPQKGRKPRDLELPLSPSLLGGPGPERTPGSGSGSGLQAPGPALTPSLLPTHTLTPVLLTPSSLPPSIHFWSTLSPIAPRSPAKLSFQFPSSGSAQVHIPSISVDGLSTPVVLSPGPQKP
# Procedure, shortened: as §1
# GABPA = biological target: T3, GABPA (Homo sapiens, UniProt Q06546 1-454); details: protein: recombinant; tags: N-terminal GST; dsDNA, one strand shown
# T3 sequence: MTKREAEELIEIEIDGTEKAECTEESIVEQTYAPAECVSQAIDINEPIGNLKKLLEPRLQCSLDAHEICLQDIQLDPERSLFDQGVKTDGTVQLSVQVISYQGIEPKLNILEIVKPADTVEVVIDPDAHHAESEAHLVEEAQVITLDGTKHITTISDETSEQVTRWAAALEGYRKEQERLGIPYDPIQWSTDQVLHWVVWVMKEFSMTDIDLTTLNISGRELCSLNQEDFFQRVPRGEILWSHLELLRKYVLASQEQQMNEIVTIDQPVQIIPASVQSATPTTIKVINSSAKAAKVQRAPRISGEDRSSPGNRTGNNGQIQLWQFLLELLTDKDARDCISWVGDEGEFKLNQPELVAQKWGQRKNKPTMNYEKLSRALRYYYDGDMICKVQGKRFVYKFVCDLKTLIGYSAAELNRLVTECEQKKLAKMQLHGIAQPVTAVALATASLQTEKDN
# Procedure, shortened: as §1
# ERG = biological target: T4, ERG (Homo sapiens, UniProt P11308 1-479); details: protein: recombinant; tags: N-terminal GST; dsDNA, one strand shown
# T4 sequence: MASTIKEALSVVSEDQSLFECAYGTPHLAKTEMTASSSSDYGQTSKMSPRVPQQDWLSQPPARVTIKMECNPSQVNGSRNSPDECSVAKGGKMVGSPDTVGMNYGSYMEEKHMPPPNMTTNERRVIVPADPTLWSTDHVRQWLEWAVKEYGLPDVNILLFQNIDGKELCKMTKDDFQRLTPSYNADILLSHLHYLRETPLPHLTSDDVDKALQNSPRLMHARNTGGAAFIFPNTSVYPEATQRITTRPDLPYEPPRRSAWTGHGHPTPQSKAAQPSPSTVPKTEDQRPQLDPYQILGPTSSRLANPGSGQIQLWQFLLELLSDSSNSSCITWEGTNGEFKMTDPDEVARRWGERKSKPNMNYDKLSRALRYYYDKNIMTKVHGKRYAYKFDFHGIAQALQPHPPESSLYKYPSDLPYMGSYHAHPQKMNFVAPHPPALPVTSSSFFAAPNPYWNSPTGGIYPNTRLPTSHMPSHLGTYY
# Procedure, shortened: as §1
# ELF1 = ELF1 (Homo sapiens, UniProt P32519 1-619); details: protein: recombinant; tags: N-terminal GST; dsDNA, one strand shown
# ELF1, sequence (P32519 whole entry): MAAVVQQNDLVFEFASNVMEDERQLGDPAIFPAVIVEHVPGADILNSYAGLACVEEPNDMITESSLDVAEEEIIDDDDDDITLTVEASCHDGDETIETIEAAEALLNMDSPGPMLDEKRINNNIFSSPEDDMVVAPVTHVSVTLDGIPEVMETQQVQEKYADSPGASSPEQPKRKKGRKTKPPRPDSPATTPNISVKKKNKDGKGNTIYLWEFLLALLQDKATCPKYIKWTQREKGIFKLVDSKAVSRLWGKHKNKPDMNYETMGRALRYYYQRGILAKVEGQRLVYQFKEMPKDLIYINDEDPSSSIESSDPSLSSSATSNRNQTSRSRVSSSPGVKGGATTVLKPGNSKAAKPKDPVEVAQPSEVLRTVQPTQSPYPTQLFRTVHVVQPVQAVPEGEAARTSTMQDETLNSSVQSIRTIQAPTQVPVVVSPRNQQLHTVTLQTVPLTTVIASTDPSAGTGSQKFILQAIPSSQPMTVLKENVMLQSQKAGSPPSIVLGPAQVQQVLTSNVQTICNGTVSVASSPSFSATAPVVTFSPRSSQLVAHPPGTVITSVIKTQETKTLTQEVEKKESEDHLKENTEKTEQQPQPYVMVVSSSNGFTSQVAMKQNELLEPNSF
# Procedure, shortened: as §1
# EHF = biological target: T5, EHF (Homo sapiens, UniProt Q9NZC4 1-300); details: protein: recombinant; tags: N-terminal GST; dsDNA, one strand shown
# T5 sequence: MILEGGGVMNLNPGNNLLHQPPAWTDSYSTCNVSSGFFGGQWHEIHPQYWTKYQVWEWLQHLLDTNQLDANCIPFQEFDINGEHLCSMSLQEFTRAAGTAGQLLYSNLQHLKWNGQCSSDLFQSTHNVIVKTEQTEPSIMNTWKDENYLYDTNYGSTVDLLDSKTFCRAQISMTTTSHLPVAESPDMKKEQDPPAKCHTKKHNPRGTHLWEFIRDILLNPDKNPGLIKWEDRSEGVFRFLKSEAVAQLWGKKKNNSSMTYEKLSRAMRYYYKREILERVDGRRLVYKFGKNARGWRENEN
# Procedure, shortened: as §1
# SPI1 = SPI1 (Homo sapiens, UniProt P17947 1-270); details: protein: recombinant; tags: N-terminal GST; dsDNA, one strand shown
# Procedure, shortened: as §1
# SPIB = SPIB (Homo sapiens, UniProt Q01892 1-262); details: protein: recombinant; tags: N-terminal GST; dsDNA, one strand shown
# SPIB, sequence (Q01892 whole entry): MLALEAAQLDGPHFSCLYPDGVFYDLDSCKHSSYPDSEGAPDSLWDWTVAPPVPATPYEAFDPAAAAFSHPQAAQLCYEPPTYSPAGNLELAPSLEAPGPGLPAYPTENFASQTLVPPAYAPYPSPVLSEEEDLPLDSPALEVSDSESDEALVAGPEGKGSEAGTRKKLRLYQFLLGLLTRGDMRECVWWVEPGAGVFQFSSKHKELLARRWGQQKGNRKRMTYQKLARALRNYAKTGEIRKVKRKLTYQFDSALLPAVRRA
# Procedure, shortened: as §1
# ELK3 = biological target: T6, ELK3 (Homo sapiens, UniProt P41970 1-407); details: protein: recombinant; tags: N-terminal GST; dsDNA, one strand shown
# T6 sequence: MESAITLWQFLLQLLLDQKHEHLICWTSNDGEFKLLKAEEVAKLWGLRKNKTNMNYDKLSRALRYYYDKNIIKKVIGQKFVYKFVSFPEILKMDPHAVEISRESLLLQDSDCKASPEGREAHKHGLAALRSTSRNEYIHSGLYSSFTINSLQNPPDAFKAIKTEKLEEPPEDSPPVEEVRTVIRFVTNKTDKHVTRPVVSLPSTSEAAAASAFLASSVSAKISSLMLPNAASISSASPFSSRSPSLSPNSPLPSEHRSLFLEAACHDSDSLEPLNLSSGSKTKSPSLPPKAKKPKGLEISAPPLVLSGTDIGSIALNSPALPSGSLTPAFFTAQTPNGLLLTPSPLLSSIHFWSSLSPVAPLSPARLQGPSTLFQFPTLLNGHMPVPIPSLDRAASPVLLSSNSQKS
# Procedure, shortened: as §1
# FEV = biological target: T7, FEV (Homo sapiens, UniProt Q99581 1-238); details: protein: recombinant; tags: N-terminal GST; dsDNA, one strand shown
# T7 sequence: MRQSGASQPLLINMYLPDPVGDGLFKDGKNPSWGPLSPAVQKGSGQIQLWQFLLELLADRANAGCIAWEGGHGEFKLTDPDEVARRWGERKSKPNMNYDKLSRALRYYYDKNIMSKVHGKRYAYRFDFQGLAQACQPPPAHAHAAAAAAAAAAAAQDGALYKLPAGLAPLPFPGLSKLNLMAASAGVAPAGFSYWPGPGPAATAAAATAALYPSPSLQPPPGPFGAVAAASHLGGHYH
# Procedure, shortened: as §1
# ETV5 = ETV5 (Homo sapiens, UniProt P41161 1-510); details: protein: recombinant; tags: N-terminal GST; dsDNA, one strand shown
# ETV5, sequence (P41161 whole entry): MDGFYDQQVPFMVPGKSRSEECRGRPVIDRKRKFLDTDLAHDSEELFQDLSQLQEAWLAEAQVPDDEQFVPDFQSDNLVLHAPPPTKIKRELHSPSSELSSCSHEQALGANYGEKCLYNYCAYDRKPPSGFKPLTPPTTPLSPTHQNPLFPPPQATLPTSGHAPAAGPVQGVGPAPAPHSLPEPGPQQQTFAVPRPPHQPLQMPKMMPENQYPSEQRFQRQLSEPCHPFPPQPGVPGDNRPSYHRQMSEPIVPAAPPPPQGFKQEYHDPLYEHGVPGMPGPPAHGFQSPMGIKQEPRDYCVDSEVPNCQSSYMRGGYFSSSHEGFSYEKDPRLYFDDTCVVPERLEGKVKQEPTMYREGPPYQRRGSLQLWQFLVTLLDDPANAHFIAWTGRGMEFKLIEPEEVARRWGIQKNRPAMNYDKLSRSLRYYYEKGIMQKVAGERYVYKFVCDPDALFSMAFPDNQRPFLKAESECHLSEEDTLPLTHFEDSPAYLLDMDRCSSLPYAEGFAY
# Procedure, shortened: as §1
# HSF1 = HSF1 (Homo sapiens, UniProt Q00613 1-529); details: protein: recombinant; tags: N-terminal GST; chain copies: 3; dsDNA, one strand shown
# HSF1, sequence (Q00613 whole entry): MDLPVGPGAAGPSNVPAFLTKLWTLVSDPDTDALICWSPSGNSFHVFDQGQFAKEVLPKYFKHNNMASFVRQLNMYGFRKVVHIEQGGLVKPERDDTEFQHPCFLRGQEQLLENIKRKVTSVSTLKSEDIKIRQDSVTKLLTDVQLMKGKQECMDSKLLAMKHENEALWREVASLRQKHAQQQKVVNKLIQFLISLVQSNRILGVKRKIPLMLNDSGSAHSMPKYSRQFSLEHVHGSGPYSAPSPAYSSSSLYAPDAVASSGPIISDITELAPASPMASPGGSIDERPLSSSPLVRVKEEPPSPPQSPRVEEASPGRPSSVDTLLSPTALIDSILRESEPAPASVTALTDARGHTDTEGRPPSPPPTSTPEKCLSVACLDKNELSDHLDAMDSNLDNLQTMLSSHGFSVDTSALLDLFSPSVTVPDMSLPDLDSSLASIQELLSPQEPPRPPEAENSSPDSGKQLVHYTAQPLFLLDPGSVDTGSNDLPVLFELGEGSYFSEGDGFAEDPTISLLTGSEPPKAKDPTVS
# Procedure, shortened: as §1
# SPIC = biological target: T8, SPIC (Homo sapiens, UniProt Q8N5J4 1-248); details: protein: recombinant; tags: N-terminal GST; dsDNA, one strand shown
# T8 sequence: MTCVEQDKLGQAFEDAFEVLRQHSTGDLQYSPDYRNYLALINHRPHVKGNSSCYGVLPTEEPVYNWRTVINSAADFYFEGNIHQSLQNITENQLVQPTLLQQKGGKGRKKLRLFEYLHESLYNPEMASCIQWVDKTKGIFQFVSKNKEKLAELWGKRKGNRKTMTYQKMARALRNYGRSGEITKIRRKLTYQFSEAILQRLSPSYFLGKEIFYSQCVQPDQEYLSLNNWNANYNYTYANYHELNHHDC
# Procedure, shortened: as §1
# ELF4 = ELF4 (Homo sapiens, UniProt Q99607 1-663); details: protein: recombinant; tags: N-terminal GST; dsDNA, one strand shown
# ELF4, sequence (Q99607 whole entry): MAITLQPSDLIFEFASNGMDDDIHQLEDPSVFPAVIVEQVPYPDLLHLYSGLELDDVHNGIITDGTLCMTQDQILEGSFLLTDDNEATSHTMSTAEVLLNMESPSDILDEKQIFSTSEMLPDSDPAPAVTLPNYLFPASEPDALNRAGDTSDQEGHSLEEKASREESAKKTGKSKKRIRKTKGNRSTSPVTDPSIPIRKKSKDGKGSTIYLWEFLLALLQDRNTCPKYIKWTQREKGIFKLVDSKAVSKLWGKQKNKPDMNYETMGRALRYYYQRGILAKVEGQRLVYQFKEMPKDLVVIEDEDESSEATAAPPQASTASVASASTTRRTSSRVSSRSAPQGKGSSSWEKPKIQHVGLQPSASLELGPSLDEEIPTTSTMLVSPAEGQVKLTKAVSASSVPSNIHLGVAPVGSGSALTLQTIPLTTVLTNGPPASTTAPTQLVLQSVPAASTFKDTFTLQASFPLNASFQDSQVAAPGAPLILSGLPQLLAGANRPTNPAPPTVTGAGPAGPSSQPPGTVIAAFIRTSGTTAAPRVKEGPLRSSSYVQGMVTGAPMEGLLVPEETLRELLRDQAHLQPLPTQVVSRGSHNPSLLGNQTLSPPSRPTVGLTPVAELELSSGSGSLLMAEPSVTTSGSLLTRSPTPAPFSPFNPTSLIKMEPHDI
# Procedure, shortened: as §1
# ELK4 = biological target: T9, ELK4 (Homo sapiens, UniProt P28324-2 1-405); details: protein: recombinant; tags: N-terminal GST; dsDNA, one strand shown
# T9 sequence: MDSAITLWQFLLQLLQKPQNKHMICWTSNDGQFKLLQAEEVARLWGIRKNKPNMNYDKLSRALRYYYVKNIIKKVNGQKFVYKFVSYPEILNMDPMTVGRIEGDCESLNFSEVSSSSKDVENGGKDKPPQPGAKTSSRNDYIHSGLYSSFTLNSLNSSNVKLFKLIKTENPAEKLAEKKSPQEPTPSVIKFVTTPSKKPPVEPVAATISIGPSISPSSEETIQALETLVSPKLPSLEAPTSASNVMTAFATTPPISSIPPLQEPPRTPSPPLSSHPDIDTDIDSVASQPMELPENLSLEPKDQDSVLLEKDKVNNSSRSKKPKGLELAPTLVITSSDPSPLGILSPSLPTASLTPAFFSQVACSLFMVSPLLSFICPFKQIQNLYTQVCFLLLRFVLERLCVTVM
# Procedure, shortened: as §1
# ETV2 = biological target: T10, ETV2 (Homo sapiens, UniProt O00321 1-342); details: protein: recombinant; tags: N-terminal GST; dsDNA, one strand shown
# T10 sequence: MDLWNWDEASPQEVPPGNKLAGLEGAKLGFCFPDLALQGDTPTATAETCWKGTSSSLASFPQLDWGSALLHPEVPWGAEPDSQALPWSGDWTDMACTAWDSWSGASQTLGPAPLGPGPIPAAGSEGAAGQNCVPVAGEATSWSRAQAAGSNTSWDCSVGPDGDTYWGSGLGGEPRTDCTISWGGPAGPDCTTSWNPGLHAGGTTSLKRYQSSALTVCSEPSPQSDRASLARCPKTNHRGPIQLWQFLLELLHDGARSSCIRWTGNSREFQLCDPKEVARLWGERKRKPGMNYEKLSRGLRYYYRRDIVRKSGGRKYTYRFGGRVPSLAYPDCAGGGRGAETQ
# Procedure, shortened: as §1
# ELF3 = biological target: T11, ELF3 (Homo sapiens, UniProt P78545 1-371); details: protein: recombinant; tags: N-terminal GST; dsDNA, one strand shown
# T11 sequence: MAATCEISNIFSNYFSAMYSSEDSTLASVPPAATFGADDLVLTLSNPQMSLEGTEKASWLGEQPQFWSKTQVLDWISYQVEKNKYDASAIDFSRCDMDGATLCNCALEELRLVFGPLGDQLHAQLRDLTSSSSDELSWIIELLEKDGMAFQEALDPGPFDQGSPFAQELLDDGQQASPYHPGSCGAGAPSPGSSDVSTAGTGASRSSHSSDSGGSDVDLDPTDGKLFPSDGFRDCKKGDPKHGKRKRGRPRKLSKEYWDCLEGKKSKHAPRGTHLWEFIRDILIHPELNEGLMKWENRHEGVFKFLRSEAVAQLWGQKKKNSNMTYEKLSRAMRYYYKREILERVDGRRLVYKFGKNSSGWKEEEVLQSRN
# Procedure, shortened: as §1
# CRX = CRX (Homo sapiens, UniProt O43186 1-299); details: protein: recombinant; tags: N-terminal GST; dsDNA, one strand shown
# CRX, sequence (O43186 whole entry): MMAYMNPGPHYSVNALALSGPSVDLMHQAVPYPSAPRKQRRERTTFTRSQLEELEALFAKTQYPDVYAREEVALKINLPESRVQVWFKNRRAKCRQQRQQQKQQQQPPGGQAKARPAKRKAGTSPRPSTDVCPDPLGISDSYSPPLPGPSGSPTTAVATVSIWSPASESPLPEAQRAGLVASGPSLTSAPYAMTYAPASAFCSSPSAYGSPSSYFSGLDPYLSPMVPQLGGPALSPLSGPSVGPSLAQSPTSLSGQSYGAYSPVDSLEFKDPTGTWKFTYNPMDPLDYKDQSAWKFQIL
# Procedure, shortened: as §1
# ETV1 = ETV1 (Homo sapiens, UniProt P50549 1-477); details: protein: recombinant; tags: N-terminal GST; dsDNA, one strand shown
# ETV1, sequence (P50549 whole entry): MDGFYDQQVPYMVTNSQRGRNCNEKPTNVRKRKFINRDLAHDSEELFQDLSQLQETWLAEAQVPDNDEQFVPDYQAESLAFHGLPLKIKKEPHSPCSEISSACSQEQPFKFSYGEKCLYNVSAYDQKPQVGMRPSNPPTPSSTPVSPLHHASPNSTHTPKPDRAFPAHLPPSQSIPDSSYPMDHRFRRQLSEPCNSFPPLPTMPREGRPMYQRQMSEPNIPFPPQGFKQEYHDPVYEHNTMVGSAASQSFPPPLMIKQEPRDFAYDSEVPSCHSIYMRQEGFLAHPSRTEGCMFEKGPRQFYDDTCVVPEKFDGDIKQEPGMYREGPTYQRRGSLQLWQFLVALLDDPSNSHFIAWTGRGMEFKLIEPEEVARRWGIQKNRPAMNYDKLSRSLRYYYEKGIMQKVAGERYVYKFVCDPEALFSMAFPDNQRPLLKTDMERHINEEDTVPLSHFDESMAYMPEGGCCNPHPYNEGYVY
# Procedure, shortened: as §1
sequence,measurement,setting,value
ACTTCG,binding signal,FLI1,"1.38 fold enrichment (6-mer frequency, TF over GST control)"
same,binding signal,ELK1,"1.38 fold enrichment (6-mer frequency, TF over GST control)"
same,binding signal,GABPA,"1.46 fold enrichment (6-mer frequency, TF over GST control)"
same,binding signal,ERG,"1.47 fold enrichment (6-mer frequency, TF over GST control)"
same,binding signal,ELF1,"1.33 fold enrichment (6-mer frequency, TF over GST control)"
same,binding signal,EHF,"1.3 fold enrichment (6-mer frequency, TF over GST control)"
same,binding signal,SPI1,"1.44 fold enrichment (6-mer frequency, TF over GST control)"
same,binding signal,SPIB,"1.39 fold enrichment (6-mer frequency, TF over GST control)"
same,binding signal,ELK3,"1.49 fold enrichment (6-mer frequency, TF over GST control)"
same,binding signal,FEV,"1.42 fold enrichment (6-mer frequency, TF over GST control)"
same,binding signal,ETV5,"1.39 fold enrichment (6-mer frequency, TF over GST control)"
same,binding signal,HSF1,"1.65 fold enrichment (6-mer frequency, TF over GST control)"
same,binding signal,SPIC,"1.55 fold enrichment (6-mer frequency, TF over GST control)"
same,binding signal,ELF4,"1.47 fold enrichment (6-mer frequency, TF over GST control)"
same,binding signal,ELK4,"1.25 fold enrichment (6-mer frequency, TF over GST control)"
same,binding signal,ETV2,"1.45 fold enrichment (6-mer frequency, TF over GST control)"
same,binding signal,ELF3,"1.23 fold enrichment (6-mer frequency, TF over GST control)"
same,binding signal,CRX,"1.3 fold enrichment (6-mer frequency, TF over GST control)"
same,binding signal,ETV1,"1.46 fold enrichment (6-mer frequency, TF over GST control)"

# Source: paper PMC7862700, “An all-to-all approach to the identification of sequence-specific readers for epigenetic DNA modifications on cytosine”
